Read-out in test [1]: Thrombomodulin, THBD (gene 7056)
Nature of the test: BSK_CASM3C_Thrombomodulin: BioMAP Diversity Plus: CASM3C Assay for Thrombomodulin Biomarker Activity (AID 2283051).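 Further: thrombomodulin protein level measured by ELISA 24 h after dosing.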 As to conditions: primary human coronary artery smooth muscle cells; actives raise or lower the signal.

Read-out in test [2]: Tissue Factor, F3 (gene 2152)
The experiment in a line: BSK_CASM3C_TissueFactor: BioMAP Diversity Plus: CASM3C Assay for Tissue Factor Biomarker Activity (AID 2283052).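 Further: cell surface tissue factor protein level read by ELISA.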 As to conditions: primary human coronary artery smooth muscle cells; actives raise or lower the signal.

Read-out in test [3]: Interferon-gamma inducible Protein 10 (IP10), CXCL10 (gene 3627)
Nature of the test: BSK_hDFCGF_IP10: BioMAP Diversity Plus: hDFCGF Assay for Interferon-gamma inducible Protein 10 (IP10) Biomarker Activity (AID 2283053). As to conditions: primary human foreskin fibroblasts; actives raise or lower the signal. In short, it runs like this:
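Cells: human dermal foreskin fibroblasts. Exposure: 24 h post-dosing. Detection: IP-10 ELISA, with values expressed against DMSO controls and fitted in both directions.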

Read-out in test [4]: Urokinase-type plasminogen activator receptor (uPAR), PLAUR (gene 5329)
The experiment in a line: BSK_CASM3C_uPAR: BioMAP Diversity Plus: CASM3C Assay for Urokinase-type plasminogen activator receptor (uPAR) Biomarker Activity (AID 2283054).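 Further: cell-surface uPAR protein level quantified by ELISA.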 Conditions: primary human coronary artery smooth muscle cells; actives raise or lower the signal.

Read-out in test [5]: Vascular cell adhesion molecule 1 (VCAM1), VCAM1 (gene 7412)
Nature of the test: BSK_CASM3C_VCAM1: BioMAP Diversity Plus: CASM3C Assay for Vascular cell adhesion molecule 1 (VCAM1) Biomarker Activity (AID 2283055).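 Further: VCAM-1 protein level quantified by ELISA on the cells.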 Conditions: primary human coronary artery smooth muscle cells; actives raise or lower the signal.

Read-out in test [6]: Collagen III, COL3A1 (gene 1281)
Nature of the test: BSK_hDFCGF_CollagenIII: BioMAP Diversity Plus: hDFCGF Assay for Collagen III Biomarker Activity (AID 2283056). As to conditions: primary human foreskin fibroblasts; actives raise or lower the signal. The method in brief: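 Human foreskin primary fibroblasts were exposed to test chemicals for 24 h, after which collagen III was quantified by ELISA. Activity was fitted bidirectionally against DMSO as negative control and baseline.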

Read-out in test [7]: Epidermal growth factor receptor (EGFR), EGFR (gene 1956)
The experiment in a line: BSK_hDFCGF_EGFR: BioMAP Diversity Plus: hDFCGF Assay for Epidermal growth factor receptor (EGFR) Biomarker Activity (AID 2283057). Conditions: primary human foreskin fibroblasts; actives raise or lower the signal. The method in brief:
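Dosing human primary skin fibroblasts, then measuring surface EGFR by ELISA at 24 h, gives the endpoint; gains and losses relative to DMSO were fitted in both directions.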

Read-out in test [8]: Interleukin-8 (IL8), CXCL8 (gene 3576)
The experiment in a line: BSK_hDFCGF_IL8: BioMAP Diversity Plus: hDFCGF Assay for Interleukin-8 (IL8) Biomarker Activity (AID 2283058). Conditions: primary human foreskin fibroblasts; actives raise or lower the signal. In short, it runs like this:
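hDFCGF human dermal fibroblasts; 24 h chemical exposure; IL-8 by ELISA; bidirectional curve fit vs DMSO baseline; gain or loss of signal scored.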

A short description of test [9]: BSK_hDFCGF_Proliferation: Cell Proliferation Assessment in the BioMAP Diversity Plus: hDFCGF Assay (AID 2283059).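 Further: curves fitted for both rise and fall of signal versus DMSO baseline.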 Conditions: primary human foreskin fibroblasts. The method in brief:
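Primary human foreskin fibroblasts, sub-confluent; […]; 10% TCA fix, 0.1% SRB stain, A560 total protein. Gain/loss fitted bidirectionally vs DMSO control.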

Read-out in test [10]: Macrophage colony-stimulating factor (MCSF), CSF1 (gene 1435)
The experiment in a line: BSK_hDFCGF_MCSF: BioMAP Diversity Plus: hDFCGF Assay for Macrophage colony-stimulating factor (MCSF) Biomarker Activity (AID 2283060). Conditions: primary human foreskin fibroblasts; actives raise or lower the signal. The method in brief: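 Human foreskin primary fibroblasts were treated with test chemical for 24 h, and M-CSF was then measured by ELISA. Data were fitted bidirectionally against DMSO as the negative control and activity baseline.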

A short description of test [11]: BSK_hDFCGF_SRB: Viability Assessment in the BioMAP Diversity Plus: hDFCGF Assay (AID 2283061).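 Further: cells exposed to compound for 24 h before the read.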 Conditions: primary human foreskin fibroblasts. In short, it runs like this: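 Human foreskin primary fibroblasts were treated with compound and assessed 24 h after dosing. Total protein was measured by sulforhodamine B staining (0.1% SRB after 10% TCA fixation, 560 nm read) as a cytotoxicity marker, with bidirectional fitting against DMSO baseline.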

Read-out in test [12]: Monokine induced gamma interferon (MIG), CXCL9 (gene 4283)
Nature of the test: BSK_hDFCGF_MIG: BioMAP Diversity Plus: hDFCGF Assay for Monokine induced gamma interferon (MIG) Biomarker Activity (AID 2283063). Conditions: primary human foreskin fibroblasts; actives raise or lower the signal. The method in brief:
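ELISA read-out of MIG from primary human dermal fibroblasts 24 h post-dosing. Gain or loss of signal fitted bidirectionally, DMSO as baseline.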

Read-out in test [13]: Matrix Metallopeptidase 1 (MMP1), MMP1 (gene 4312)
The experiment in a line: BSK_hDFCGF_MMP1: BioMAP Diversity Plus: hDFCGF Assay for Matrix Metallopeptidase 1 (MMP1) Biomarker Activity (AID 2283064). As to conditions: primary human foreskin fibroblasts; actives raise or lower the signal. The method in brief:
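MMP1 levels quantified by ELISA 24 h after dosing human dermal fibroblast cultures, with parallel SRB total-protein staining for overt cytotoxicity. Data fitted in both directions against DMSO baseline.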

Read-out in test [14]: Vascular cell adhesion molecule 1 (VCAM1), VCAM1 (gene 7412)
Nature of the test: BSK_hDFCGF_VCAM1: BioMAP Diversity Plus: hDFCGF Assay for Vascular cell adhesion molecule 1 (VCAM1) Biomarker Activity (AID 2283065). As to conditions: primary human foreskin fibroblasts; actives raise or lower the signal. In short, it runs like this:
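Primary human foreskin fibroblasts (hDFCGF system) were dosed with chemical and VCAM-1 was measured by ELISA 24 h later. Bidirectional curve fitting used DMSO as negative control and activity baseline.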

Read-out in test [15]: Plasminogen activator inhibitor-1 (PAI1), SERPINE1 (gene 5054)
The experiment in a line: BSK_hDFCGF_PAI1: BioMAP Diversity Plus: hDFCGF Assay for Plasminogen activator inhibitor-1 (PAI1) Biomarker Activity (AID 2283066). Conditions: primary human foreskin fibroblasts; actives raise or lower the signal. The method in brief: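 Fibroblasts from human foreskin were treated with test chemical. After 24 h, PAI-1 was measured by ELISA. Activity was fitted in both directions relative to DMSO.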

Read-out in test [16]: Intercellular Adhesion Molecule 1 (ICAM1), ICAM1 (gene 3383)
The experiment in a line: BSK_KF3CT_ICAM1: BioMAP Diversity Plus: KF3CT Assay for Intercellular Adhesion Molecule 1 (ICAM1) Biomarker Activity (AID 2283067). Conditions: primary human keratinocytes with fibroblasts; actives raise or lower the signal. The method in brief:
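Human keratinocyte plus foreskin fibroblast primary co-culture was exposed to chemical for 24 h. ICAM-1 was then quantified by ELISA, and the data were fit bidirectionally against DMSO as the negative control and baseline.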

Read-out in test [17]: Interferon-gamma inducible Protein 10 (IP10), CXCL10 (gene 3627)
The experiment in a line: BSK_KF3CT_IP10: BioMAP Diversity Plus: KF3CT Assay for Interferon-gamma inducible Protein 10 (IP10) Biomarker Activity (AID 2283068). Conditions: primary human keratinocytes with fibroblasts; actives raise or lower the signal. In short, it runs like this: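 In a primary skin co-culture of keratinocytes and fibroblasts, IP-10 is quantified by ELISA at 24 h after dosing. SRB staining of parallel wells monitors overt toxicity. Curves are fitted both directions against DMSO.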

Test [18] in a line: BSK_KF3CT_SRB: Viability Assessment in the BioMAP Diversity Plus: KF3CT Assay (AID 2283069). Conditions: primary human keratinocytes with fibroblasts. In short, it runs like this:
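Cytotoxicity was gauged by SRB staining (0.1% SRB, 10% TCA fixation, 560 nm) of parallel cultures at 24 h. The cells were primary human skin keratinocytes co-cultured with fibroblasts, and activity was fitted in both directions against DMSO.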

Read-out in test [19]: Interleukin-1 alpha (IL1a), IL1A (gene 3552)
Nature of the test: BSK_KF3CT_IL1a: BioMAP Diversity Plus: KF3CT Assay for Interleukin-1 alpha (IL1a) Biomarker Activity (AID 2283070). As to conditions: primary human keratinocytes with fibroblasts; actives raise or lower the signal. The method in brief:
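IL-1a was detected by ELISA 24 h after chemical treatment of a co-culture of human skin keratinocytes and foreskin fibroblasts. Gain or loss of signal was fitted against the DMSO baseline.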

Read-out in test [20]: TIMP metallopeptidase inhibitor 1 (TIMP1), TIMP1 (gene 7076)
Nature of the test: BSK_hDFCGF_TIMP1: BioMAP Diversity Plus: hDFCGF Assay for TIMP metallopeptidase inhibitor 1 (TIMP1) Biomarker Activity (AID 2283062). As to conditions: primary human foreskin fibroblasts; actives raise or lower the signal. The method in brief:
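Primary human foreskin fibroblasts in the hDFCGF system were dosed with compound for 24 h, then TIMP-1 was measured by ELISA. Activity was fitted bidirectionally relative to DMSO control; parallel SRB staining assessed cytotoxicity.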

The record followed here is PubChem BioAssay (EPA / NIEHS).

Active and inactive are the calls of the source. How the source made its calls: active means hit-call score of the fitted dose curve at least 0.9, where 1 is the maximum; inactive means score below 0.9.

Broadly, the AC50 is the midpoint of the concentration-response curve, whichever way the signal moves.

For the compound `CCCCOCCOP(=O)(OCCOCCCC)OCCOCCCC`, the outcome in test [1], in [3], in test [4], in [7], in [8] and in test [9] was inactive. The outcome in test [10], in [11], in [12], in test [13], in [14] and in test [15] was inactive. Moreover, the result in test [16], in test [17], in test [18] and in [19] was inactive. Further, the values for the AC50 in test [2], in [5] and in [6] were 1.99 µM (active), 0.016 µM (active) and 0.016 µM (active), respectively.

With `Cc1c([N+](=O)[O-])cc2c(c1[N+](=O)[O-])C(C)(C)CC2(C)C`, the AC50 in [1] is 7.74 µM (active); in test [4], 0.384 µM (active); in test [6] it was 3.32 µM (active); in test [9], 20 µM (active); in test [10], 3.02 µM (active). The outcome in test [2], in [3], in [5], in test [7], in [8] and in test [11] was inactive. In addition, the outcome in [20], in test [12], in test [13], in test [14], in test [15] and in test [16] was inactive. Moreover, the outcome in [17], in test [18] and in test [19] was inactive.

On to `Nc1ccc(Cl)cc1`, for which the outcome in test [1], in test [2], in [3], in test [4], in test [5] and in test [6] was inactive. In addition, the outcome in test [7], in [8], in [10], in test [11], in [20] and in test [12] was inactive. Also, the result in [13], in [14], in test [15], in test [16], in test [17] and in [18] was inactive. For the same compound, the result in test [19] was inactive. Also, the AC50 in [9] is 7.71 µM (active).

With `CCOP(=S)(OCC)SCSCC`, the result in test [1], in [2], in [3], in test [4], in [5] and in [6] was inactive. Also, the result in test [7], in [8], in test [9], in test [10], in test [11] and in [20] was inactive. Besides, the result in test [12], in test [13], in test [14], in test [15], in test [16] and in [17] was inactive. The outcome in [18] and in test [19] was inactive.

On to `CCOc1ccc(C(C)(C)COCc2cccc(Oc3ccccc3)c2)cc1`, for which the results for the AC50 in test [1] and in [10] were 10.7 µM (active) and 2.26 µM (active), respectively. Besides, the outcome in test [2], in test [3], in test [4], in test [5], in test [6] and in test [7] was inactive. In addition, the outcome in [8], in test [9], in test [11], in test [12], in [13] and in [14] was inactive. Further, the result in test [15], in test [16], in [17], in test [18] and in test [19] was inactive.

Regarding `CCOS(=O)(=O)OCC`, the result in [1], in test [2], in test [3], in test [4], in [5] and in test [6] was inactive. Moreover, the outcome in [7], in test [8], in test [9], in test [10], in test [11] and in test [12] was inactive. Besides, the outcome in test [13], in [14], in test [15], in test [16], in test [17] and in test [18] was inactive. In test [19], the result was inactive.
